From PubChem BioAssay (NCI) come the findings set out here.

Assay [1] in a line: NCI Yeast Anticancer Drug Screen. Data for the rad50 strain (AID 155).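 Also: 0% = growth of vehicle-only cultures of the same strain.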 The settings on record: S. cerevisiae rad50 strain growth inhibition; at 50.0 µM; hits give high values. The method, boiled down:
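Inhibition values express reduced yeast growth in compound-treated cultures relative to vehicle-treated controls.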

Assay [2] can be described thus: NCI Yeast Anticancer Drug Screen. Data for the mec2-1 strain (AID 157). The settings on record: S. cerevisiae mec2-1 strain, at 50.0 µM, hits give high values. The method, boiled down:
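Mutant yeast (mec2-1) grown with compound; growth inhibition relative to vehicle control reported.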

The nature of assay [3]: NCI Yeast Anticancer Drug Screen. Data for the sgs1 mgt1 strain (AID 161).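 Also: 0% = growth of cultures given vehicle only.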 The settings on record: S. cerevisiae sgs1 mgt1 strain, at 50.0 µM, hits give high values. The method, boiled down: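 Yeast cells carrying a defined DNA-repair defect were exposed to test compounds. Growth inhibition was measured relative to vehicle-treated controls.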
The nature of assay [4]: NCI Yeast Anticancer Drug Screen. Data for the cln2 rad14 strain (AID 165).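 Also: 0% = growth equal to vehicle treated cultures.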 The settings on record: S. cerevisiae cln2 rad14 strain, at 50.0 µM, hits give high values. The method, boiled down: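 Readout is yeast growth inhibition versus vehicle-treated controls, using a strain with cln2 and rad14 alterations exposed to compound.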
Assay [5] in a line: NCI Yeast Anticancer Drug Screen. Data for the bub3 strain (AID 167). To be noted: S. cerevisiae bub3 mutant strain, at 50.0 µM, hits give high values. The method, boiled down: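 Steps: expose the mutant yeast strain to compound; grow alongside vehicle-treated cultures; measure growth; express inhibition against the vehicle cultures.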
Assay [6] is described as follows: NCI Yeast Anticancer Drug Screen. Data for the mlh1 rad18 strain (AID 175). To be noted: S. cerevisiae mlh1 rad18 strain growth inhibition; at 50.0 µM; hits give high values. The method, boiled down:
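Genetically defined yeast (DNA repair-deficient) exposed to compounds; growth inhibition determined relative to vehicle.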

Compounds without any hit were thinned out: in the full panel of roughly 79,000, 15% have a hit. Unmarked numbers belong to inactive results. Active and inactive are the calls of the source. Rule as the data show it: active = growth inhibition above about 70%; inactive = the rest.

As to `Nc1cnc2c(c1)c(=O)nc1n2CCS1`, the growth inhibition in assay [1] is -0.45%; in assay [2], 9.65%; in assay [3], 6.6%; in assay [4], 5.3%; in assay [5], 0.5%; in assay [6], -27.1%.
On to `COc1ccccc1NC(=O)CC(=O)N1N=C(N2c3ccccc3Sc3ccccc32)CC1c1ccccc1` (stereo unspecified), for which the growth inhibition is 2.55% in assay [1]; 3.2% in assay [2]; -2.15% in assay [3]; 22.7% in assay [4]; 12.4% in assay [5]; -66.5% in assay [6].
Turning to `CCOC(=O)c1cnc2cc3c(cc2c1Nc1cccc(C)c1)OCO3`, the growth inhibition in assay [1] was -9.9%; in assay [2], -5%; in assay [3], -5.85%; in assay [4], -57.8%; in assay [5], -1.45%; in assay [6] it was -6%.
For `CCCCCCCCCCCCCCCCCCCCCCCCCCCC`, the growth inhibition in assay [1] is -8.5%; in assay [2] it was -10.1%; in assay [3], -16%; in assay [4], -21.2%; in assay [5] it was -4.55%; in assay [6] it was -22.9%.
With `CCc1c(O)c2c(c(O)c1C(C)=O)C(=O)c1c(cc(O)c(C(=O)O)c1C(=O)O)C2=O`, the growth inhibition in assay [1] is -3.15%; in assay [2], 9.8%; in assay [3], 24.2%; in assay [4] it was 10.2%; in assay [5], 20.3%; in assay [6], 12.8%.
With `CC1(C)OC(=O)C=C(O)O1.CC1(C)OC(=O)C=C(O)O1.CCO.Oc1ccc2c(c1)CCC2.[Ti]`, the growth inhibition was -15.7% in assay [1]; -13.5% in assay [2]; -29.1% in assay [3]; 20.4% in assay [4]; -5.05% in assay [5]; 6.75% in assay [6].
As to `C=C(C)C(C)(C)n1[nH]c(=O)n(-c2ccccc2)c1=O`, the growth inhibition in assay [1] is 13.2%; in assay [2], -0.05%; in assay [3], -0.3%; in assay [4], -23.1%; in assay [5], -13.4%; in assay [6] it was 0%.
With `O=C(O)C1CCCCN1/N=C/c1ccccc1` (stereo unspecified), the growth inhibition in assay [1] is 15.8%; in assay [2] it was 6.8%; in assay [3] it was -1.65%; in assay [4] it was -13.6%; in assay [5] it was -30.8%; in assay [6] it was 21.9%.
Turning to `Ic1ccc([I+]c2ccc(I)cc2)cc1`, the growth inhibition in assay [1] is 94.4% (active); in assay [2], 94.2% (active); in assay [3], 97% (active); in assay [4], 93.5% (active); in assay [5], 94.3% (active); in assay [6], 90.8% (active).
`CCCCc1ccc(Nc2c(C(=O)OCC)cnc3cc4c(cc23)OCO4)cc1`: the growth inhibition in assay [1] is 4.6%; in assay [2], -12.4%; in assay [3], -15.2%; in assay [4], 8.5%; in assay [5], 3.95%; in assay [6], -17.4%.
For `CCN(CC)c1ccc(N=C2C=C(C(=O)Nc3ccc(S(C)(=O)=O)cc3)C(=O)c3ccccc32)c(C)c1`, the growth inhibition in assay [1] was -15.8%; in assay [2] it was -29.5%; in assay [3], 2.55%; in assay [4], 6.6%; in assay [5], -4.2%; in assay [6], -17.2%.
Take `COc1cccc2c(C(=O)O)cc(-c3ccc(Cl)cc3)nc12`: the growth inhibition was 7.85% in assay [1]; 0.75% in assay [2]; 19.1% in assay [3]; 15.2% in assay [4]; 6.9% in assay [5]; 15.9% in assay [6].
As for `O=S1(=O)C(c2cccc(C(F)(F)F)c2)=C(O)c2cc3ccccc3nc21`, the growth inhibition is 47.9% in assay [1]; 21% in assay [2]; 49.2% in assay [3]; 33.2% in assay [4]; -4.6% in assay [5]; 18.6% in assay [6].
As to `COc1cc2c3c4c1OCc1c5c(cc(c1-4)CC3[N+](C)(C)CC2)OCO5` (stereo unspecified), the growth inhibition in assay [1] was 4.35%; in assay [2] it was 6.3%; in assay [3], 8.7%; in assay [4] it was 21.1%; in assay [5], 11.1%; in assay [6] it was -52.1%.
As for `CCN1CCCC1CO` (stereo unspecified), the growth inhibition is -1.15% in assay [1]; -25.1% in assay [2]; -10.1% in assay [3]; 0.1% in assay [4]; -4.35% in assay [5]; 6.65% in assay [6].
Turning to `CC(=O)c1ccc2ccc3ccccc3c2c1`, the growth inhibition in assay [1] was 15.2%; in assay [2] it was -0.6%; in assay [3], 18.6%; in assay [4], -31.1%; in assay [5], 1.15%; in assay [6], 11.8%.
Take `CSc1nnn(C(C)(C)C)n1`: the growth inhibition in assay [1] is 5.35%; in assay [2], 6%; in assay [3], -3.5%; in assay [4] it was -15.9%; in assay [5], -8.75%; in assay [6] it was 8.8%.
Regarding `Cc1ccc(N=C=O)cc1N1C(=O)N(c2cc(N=C=O)ccc2C)C1=O`, the growth inhibition in assay [1] was -41.5%; in assay [2] it was -55%; in assay [3], -48%; in assay [4], -139%; in assay [5] it was -10.5%; in assay [6], -60.4%.
In the case of `NC(=O)N/N=C(/Cl)C(=O)NNC(N)=O`, the growth inhibition in assay [1] is -4.4%; in assay [2], 6.25%; in assay [3], -10.5%; in assay [4], -81.2%; in assay [5], -0.95%; in assay [6], -27.1%.
In the case of `CC(=O)/C(=C/N1CCNC1=S)C(=O)Nc1ccc(Cl)cc1`, the growth inhibition is -34.5% in assay [1]; -24% in assay [2]; -39.6% in assay [3]; 0.2% in assay [4]; -39.2% in assay [5]; -26.3% in assay [6].
As for `CCSCCOC(=S)Nc1ccccc1`, the growth inhibition in assay [1] was -6.25%; in assay [2] it was -8.05%; in assay [3] it was -4.9%; in assay [4], 0.7%; in assay [5] it was 4.25%; in assay [6], 7.1%.
